# This is a sample that favours compounds with a hit; in the whole collection about 6.1% have one here.
# D1 ag: activates the human D1 dopamine receptor | P21728 | HEK293 T-REx D1 cells, calcium flux, agonist mode | activation, % at 2 µM | 360,000 tested, 1% active | AID 504660; in the data active means activation above about 30%; further: 0% is about no effect
#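 Inducible HEK293 T-REx D1 cells, force-coupled to calcium signalling, were plated at 4000 cells/well with tetracycline and held overnight at 30 C. After no-wash calcium dye loading, compound-evoked calcium rise over 180 s flagged agonists.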
# ERG-DNA inh: ERG Ets/DNA interaction inhibition; fluorescence polarization, His-ERG Ets domain / labelled DNA; Potency, µM (titrated, usually from 76.9 µM), inactives show at the highest dose FP activity, negative = inhibition, actives largely listed as inhibitors; 370,000 tested, 0.028% active; AID 624246; active means well fitted inhibition curve with a large enough effect in the polarisation, with a control signal flat; inconclusive means small, poorly fitted or top-dose-only effect, or effect the other way, or a change in a side signal; inactive means no such curve, though single readings can be large or run the other way; the % refers to the polarisation;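 further: polarization taken with two DNA probes labelled with fluorescein and Texas red; potency means the concentration at half of the fitted maximal effect; % of control where 0% means no effect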
# Target sequence (P11308 whole entry, looked up, the tested form may be a part): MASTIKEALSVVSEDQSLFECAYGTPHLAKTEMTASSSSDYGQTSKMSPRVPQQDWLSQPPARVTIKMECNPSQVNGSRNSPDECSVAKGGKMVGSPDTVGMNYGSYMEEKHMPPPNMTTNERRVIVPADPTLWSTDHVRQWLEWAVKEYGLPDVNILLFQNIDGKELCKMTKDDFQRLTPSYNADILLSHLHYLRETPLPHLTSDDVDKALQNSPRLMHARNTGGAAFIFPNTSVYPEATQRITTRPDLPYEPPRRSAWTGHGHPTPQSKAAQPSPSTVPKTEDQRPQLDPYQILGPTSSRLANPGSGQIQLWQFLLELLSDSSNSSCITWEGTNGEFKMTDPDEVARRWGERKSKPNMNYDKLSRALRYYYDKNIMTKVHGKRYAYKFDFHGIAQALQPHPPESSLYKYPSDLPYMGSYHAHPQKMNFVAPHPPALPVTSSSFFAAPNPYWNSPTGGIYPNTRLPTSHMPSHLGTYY
#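 His-tagged ERG Ets domain (1 uM in the protein solution; 300mM KCl, 50mM Tris-HCl, 1mM EDTA, 1mM DTT, pH 7.5) received compound, then a probe mix of 5 nM fluorescein-DNA and 100nM Texas-615-DNA. Fluorescence polarization was read for both dyes.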
# DRD3 antagonist: antagonists of human D3 dopamine receptor; P35462; D3R cells, DiscoveRx beta-arrestin luminescence, antagonist mode; stronger effect = lower value; max response, negative = inhibition, %; 360,000 tested, 2.5% active; in the data active means max response below about -50%; inconclusive means no clear call, values can overlap the other calls; further: on the % scale 0 is the no-effect control and ±100 the full control effect
#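 Cells expressing the human receptor were seeded at 1500 cells/well, incubated overnight at 37 degrees C in 5% CO2, then exposed to library compounds with dopamine controls for 90 minutes at 37 degrees C before luminescent detection.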
# D1 potentiator: enhances dopamine response at the human D1 receptor; 360,000 tested, 0.036% active; HEK293 TREx D1 cells, calcium flux, dopamine EC20 potentiation; potentiation, % at 10 µM; in the data active means potentiation above about 30%; further: 0% is about no effect
# D1 antag: antagonists of human D1 dopamine receptor; HEK293 TREx D1 cells, calcium flux, dopamine EC80; stronger effect = lower value; activity change, negative = inhibition, % at 10 µM; 360,000 tested, 3.2% active; in the data active means activity change below about -30%; further: on the % scale 0 is the no-effect control and ±100 the full control effect
#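 Compound effects on dopamine-evoked calcium signalling were measured in tetracycline-induced HEK293 Trex D1 cells. Dopamine at EC80 followed a 180 s compound pre-read, and fluorescence was tracked kinetically for 180 s more.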
# DRD3 agonist: agonists of human D3 dopamine receptor; P35462; D3R DiscoveRx beta-arrestin cells, luminescence, 90 min; max activation, %; 410,000 tested, 0.58% active; AID 652048; in the data active means max activation above about 30%; further: 0% is about no effect
#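 Agonist-mode cell screen: cells plated at 1500/well and incubated overnight at 37 °C, then exposed to library compounds for 90 min at 37 °C. Detection reagent was added for 30–60 min at room temperature, and luminescence was read.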
# * = called active by the depositor; ? = inconclusive; nt = no result shown; ! = not confirmed by another sample.
SMILES,D1 ag,ERG-DNA inh,DRD3 antagonist,D1 potentiator,D1 antag,DRD3 agonist
CNC(=S)N1CCN(c2ccc(Cl)c(Cl)c2)CC1,10,-1%,-13,-7,-31*,-8
Cc1ccc(NC(=O)CSc2nnc(Cc3ccccc3)c(=O)[nH]2)c(C)c1,0,-6%,-8,-2,0,-6
COC(=O)c1ccc(NC(=O)Nc2ccc([N+](=O)[O-])cc2)cc1,36*,-15%,-7,-7,-43*,9
C#Cc1ccc(CN2CCC(C(=O)Nc3ccc(Oc4ccccc4)nc3)CC2)cc1,41*,-1%,-4,-5,-12,-15
Cc1cc(C)c(C)c(C(=O)C2OC(=O)C(C)(C)C(=O)C2(C)C)c1C (stereo unspecified),3,-9%,-1,-3,11,2
COc1cc2[nH]c(C(=O)NCc3ccccc3)cc2c(OC)c1OC,1,-14%,-105*,-9,-36*,-10
CCOC(=O)c1oc2cc(O)ccc2c(=O)c1-c1ccccc1OC,3,-20%,-61*,-8,5,-15
Cc1cccc2cc3c(N)c(C(=O)N4CCOCC4)sc3nc12,49*,-1%,-21,0,-11,-9
O=C1c2cccc3cccc(c23)N1Cc1cccc(F)c1,7,-11%,2,-6,-1,-4
O=C(Cn1c(C(F)(F)F)nc2ccccc21)NCCCN1CCOCC1,0,-7%,30,-4,7,1
O=C(NCc1cccs1)c1ccc2c(c1)N(Cc1cccc(F)c1)C(=O)c1ccccc1S2,8,2%,nt,0,8,-9
CC(c1ccccc1)N1C(=O)c2ccccc2C1(O)Cc1ccccc1 (stereo unspecified),2,9%,-20,-1,-74*,-10
CN1CCN(c2nc(-c3ccccc3)cc(C(F)(F)F)n2)CC1,0,-4%,-70*,-7,-3,-4
O=C(NCc1ccccn1)C1CC(c2ccccc2Cl)=NO1 (stereo unspecified),3,-6%,-22,-1,-6,-4
COc1ccc(C(=O)Nc2nc(OCC(F)(F)F)cnc2/C=C\c2ccccc2)c(OC)c1,nt,nt,72,nt,nt,-2
O=C(Cc1csc(-c2ccc(F)cc2)n1)Nc1cccc(S(=O)(=O)NC2=NCCC2)c1,1,5%,-6,-15,-30*,-19
O=C(NCc1ccccc1)NC1CC2CCC(C1)N2Cc1ccco1 (stereo unspecified),6,-13%,-12,-5,-5,-4
COc1cc(Cl)c(C)cc1N1C(=O)CN(Cc2ccccc2)C1=S,4,1%,21,-9,-10,4
CCc1ccccc1NC(=O)CN(c1ccccc1OC)S(=O)(=O)c1ccc(C)cc1,3,-1%,nt,2,-12,1
CCN1CCCC1CNS(=O)(=O)c1ccc(F)c(Cl)c1 (stereo unspecified),7,11%,-9,-1,2,1
C/C(=N\NC(=O)c1ccc(Cn2cc(Br)cn2)o1)c1ccc(NC(=O)c2ccoc2C)cc1,1,8%,12,-4,-43*,3
Cc1cc(S(=O)(=O)NC2CCCCC2)c(C)s1,5,-3%,-15,-6,-30*,8
CCN(CC)c1nc(C)c(C(=S)Nc2cc([N+](=O)[O-])ccc2Cl)s1,39*,-7%,?,-4,-3,-5
COc1ccc(C(=O)Nc2cccc(NC(=O)c3cccs3)c2)cc1,3,-11%,8,-5,-31*,-5
COc1cc(CNC(C)(C)C)ccc1OCC(=O)NC(C)(C)C,3,4%,-4,-1,17,2
SMILES,D1 ag,ERG-DNA inh,DRD3 antagonist,D1 potentiator,D1 antag,DRD3 agonist
CCCCCCSc1cc(-c2nc3ccc(C)cn3c2NCc2ccccc2)ccc1OC,0,-4%,40,13,13,62*!
O=C(COc1ccc(Cl)cc1Cl)N1CCNC1=O,0,-17%,-5,-7,-3,-4
CCOC(=O)c1c(C)[nH]c(C)c1S(=O)(=O)N1CCCC(C(=O)NCc2ccc(Cl)cc2)C1 (stereo unspecified),4,-14%,nt,2,-31*,4
CCc1ccc(NC(=O)CCc2nc3cccnc3n2Cc2ccc(OC)cc2)cc1,2,-4%,10,0,17,-5
O=C(CSc1nc2ccccc2c(=O)n1-c1ccc(F)c(Cl)c1)Nc1cccc(S(=O)(=O)N2CCOCC2)c1,5,7%,?,-3,-11,-5
COc1ccc(C(=O)COC(=O)CN2C(=O)C3C4C=CC(C4)C3C2=O)cc1 (stereo unspecified),4,17%,2,-2,0,-2
CN(c1cccc(NC(=O)c2ccc(Cl)c(S(=O)(=O)Nc3ccccc3)c2)c1)S(C)(=O)=O,5,-1%,53,4,-42*,52*
Cc1ccccc1C(OCCN(C(C)C)C(C)C)c1ccccc1 (stereo unspecified),7,-7%,-5,-3,11,-10
Cc1ccc(CC(=O)Nc2ccc([N+](=O)[O-])cc2C)cc1,11,2%,0,-5,-41*,4
O=C(Nc1ccc(Cl)cc1)Nc1nc(-c2ccccc2O)cs1,24,16%,63,-8,-37*,-2
CC(=O)CCc1ccc(OCCCCN2CCC(Cc3ccccc3)CC2)cc1,9,0%,?,-10,nt,-11
CC(=O)N(C)c1ccc(N=Nc2c(C)[nH]n(C(N)=S)c2=O)cc1,1,-17%,-20,3,1,-3
O=C(COC(=O)Cc1ccc(Cl)cc1)NCCc1ccccc1,8,1%,-5,nt,-6,1
Cc1ccc(NC(=O)N2CCC(NC(=O)c3ccccc3C)CC2)cc1,1,8%,9,-2,14,-4
COc1cccc(NC(=S)N(CCc2ccc(OC)c(OC)c2)Cc2ccccn2)c1,2,0%,-53*,-2,-17,-19
CSC(=O)NC(=O)NC(=O)c1ccc([N+](=O)[O-])cc1,1,5%,14,1,-14,1
Cc1ccnc(NS(=O)(=O)c2ccc(NC(=O)C3CCCCC3C(=O)O)cc2)n1 (stereo unspecified),2,2%,-14,14,9,-5
O=C(c1cccc(S(=O)(=O)NCc2ccc3c(c2)OCO3)c1)N1CCCC1,1,12%,-4,-1,10,-2
Cc1ccc2onc(CC(=O)Nc3cc(F)ccc3F)c2c1,-1,0%,nt,-3,-81*,2
